Measured values taken from the supplement of paper PMC8728848.
The entries come from a sample that favours the strongest signals as a whole.

B1: Epa23 (Candida glabrata) (protein)
chain: MGSSHHHHHHSSGLVPRGSHMIPNPFEGTINNFPSGCSPNHGLYNRGLTMELYNYSYIHPQSIQSYFNTSTLKKMEKGQCWDPSYLDVNYPRTGYKTHNRFAKVNGIDGILDFEFNPTRSCVPSKGQLPQNYNYPLQFTLSNFTMLLYGYFKPKVTAKHTFTIFADDLLFLNFGAGNAFDCCQQQDTIDDFGNYQAYALWGSDTQQNTLTVNLDANIYYPIRMFYNNRDFKGALNMYFTTDESNTKINDFSGYLFNIPDSSEGCPAHISYETECGNVSG
B2: FaeGac (Escherichia coli) (protein)
chain: WMTGDFNGSVDIGGSITADDYRQKWEWKVGTGLNGFGNVLNDLTNGGTKLTITVTGNKPILLGRTKEAFATPVTGGVDGIPHIAFTDYEGASVVLRKPDGETNKNGLAYFVLPMKNAGGTKVGSVKVNASYAGVLGRGGVTSADGELLSLFADGLSSIFYGGLPRGSELSAGSAAAARTKLFGSLSRDDILGQIQRVNANVTSLVDVAGSYRENMEYTDGNVVSAAYALGIANGQTIEATFNQAVTTSTQWSAPLNVAITYY

Key:
Assay in all cases: glycan array binding signal (z-score within array); higher = stronger binding
Settings in all cases: glycan notation: IUPAC condensed, linker removed
[1] = biological target: Glc(a1-6)Glc(a1-6)Glc(a1-6)Glc
How it was run: (§1)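 Glycan array data were curated from 3228 arrays in the Consortium for Functional Glycomics database and kept only where the protein sequence was available. Glycan names were converted to IUPAC-condensed notation, and columns mapping to the same glycan were averaged. The binding signal is a within-array Z-score, averaged across arrays of the same protein sequence at different concentrations or buffers and across linkers. Negative Z-scores can be read as non-binding.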

[2] = biological target: GlcNAc(b1-2)[GlcNAc(b1-4)]Man(a1-3)[GlcNAc(b1-2)Man(a1-6)]Man(b1-4)GlcNAc(b1-4)GlcNAc
How it was run: as §1

[3] = biological target: GlcNAc(b1-3)Gal(b1-4)GlcNAc(b1-2)Man(a1-3)[GlcNAc(b1-3)Gal(b1-4)GlcNAc(b1-2)Man(a1-6)]Man(b1-4)GlcNAc(b1-4)[Fuc(a1-6)]GlcNAc
How it was run: as §1

[4] = biological target: GlcNAc(b1-3)Gal(b1-4)GlcNAc(b1-3)Gal(b1-4)GlcNAc(b1-2)Man(a1-3)[GlcNAc(b1-3)Gal(b1-4)GlcNAc(b1-3)Gal(b1-4)GlcNAc(b1-2)Man(a1-6)]Man(b1-4)GlcNAc(b1-4)[Fuc(a1-6)]GlcNAc
How it was run: as §1

[5] = biological target: GlcNAc(b1-3)Gal(b1-4)GlcNAc(b1-3)Gal(b1-4)GlcNAc(b1-2)[GlcNAc(b1-3)Gal(b1-4)GlcNAc(b1-3)Gal(b1-4)GlcNAc(b1-6)]Man(a1-6)[GlcNAc(b1-3)Gal(b1-4)GlcNAc(b1-3)Gal(b1-4)GlcNAc(b1-2)Man(a1-3)]Man(b1-4)GlcNAc(b1-4)[Fuc(a1-6)]GlcNAc
How it was run: as §1

GlcNAc(b1-3)GalNAc = biological target: GlcNAc(b1-3)GalNAc
How it was run: as §1

Kdn(a2-3)Gal(b1-4)Glc = biological target: Kdn(a2-3)Gal(b1-4)Glc
How it was run: as §1

[6] = biological target: Man(a1-2)Man(a1-3)[Man(a1-2)Man(a1-6)]Man(a1-6)[Man(a1-2)Man(a1-2)Man(a1-3)]Man
How it was run: as §1

[7] = biological target: Man(a1-3)[Man(a1-6)]Man(a1-6)[Man(a1-2)Man(a1-3)]Man(b1-4)GlcNAc(b1-4)GlcNAc
How it was run: as §1

[8] = biological target: Man(a1-3)[Man(a1-6)]Man(a1-6)[Man(a1-3)]Man
How it was run: as §1

[9] = biological target: Neu5Ac(a2-3)Gal(b1-3)GalNAc(b1-4)[Neu5Ac(a2-3)]Gal(b1-4)Glc
How it was run: as §1

[10] = biological target: Neu5Ac(a2-3)Gal(b1-3)GalNAc6S
How it was run: as §1

[11] = biological target: Neu5Ac(a2-3)Gal(b1-3)[Fuc(a1-4)]GlcNAc
How it was run: as §1

[12] = biological target: Neu5Ac(a2-3)Gal(b1-4)GlcNAc(b1-2)Man(a1-3)[Neu5Ac(a2-3)Gal(b1-4)GlcNAc(b1-2)Man(a1-6)]Man(b1-4)GlcNAc(b1-4)GlcNAc
How it was run: as §1

[13] = biological target: Neu5Ac(a2-3)Gal(b1-4)GlcNAc(b1-2)[Neu5Ac(a2-3)Gal(b1-4)GlcNAc(b1-4)]Man(a1-3)[GlcNAc(b1-4)][Neu5Ac(a2-3)Gal(b1-4)GlcNAc(b1-4)Man(a1-6)]Man(b1-4)GlcNAc(b1-4)GlcNAc
How it was run: as §1

[14] = biological target: Neu5Ac(a2-3)Gal(b1-4)[Fuc(a1-3)]GlcNAc(b1-3)Gal(b1-4)GlcNAc
How it was run: as §1

[15] = biological target: Neu5Ac(a2-3)[GalNAc(b1-4)]Gal(b1-4)GlcNAc
How it was run: as §1

[16] = biological target: Neu5Ac(a2-6)Gal(b1-4)GlcNAc(b1-6)[Gal(b1-3)GlcNAc(b1-3)]Gal(b1-4)Glc
How it was run: as §1

[17] = biological target: Neu5Ac(a2-8)Neu5Ac(a2-3)[GalNAc(b1-4)]Gal(b1-4)Glc
How it was run: as §1

[18] = biological target: Neu5Ac9Ac(a2-3)Gal(b1-4)GlcNAc
How it was run: as §1

[19] = biological target: Neu5Ac9Ac(a2-6)Gal(b1-4)GlcNAc
How it was run: as §1

[20] = biological target: Neu5Gc(a2-3)Gal(b1-4)GlcNAc
How it was run: as §1

[21] = biological target: Neu5Gc(a2-8)Neu5Gc(a2-3)Gal(b1-4)GlcNAc
How it was run: as §1

[22] = biological target: Neu5Gc(b2-6)Gal(b1-4)GlcNAc
How it was run: as §1

[23] = biological target: Fuc(a1-3)[Gal(b1-4)]GlcNAc
How it was run: as §1

Gal(a1-3)Gal(b1-3)GlcNAc = biological target: Gal(a1-3)Gal(b1-3)GlcNAc
How it was run: as §1

[24] = biological target: Gal(b1-4)GlcNAc(b1-3)Gal(b1-4)GlcNAc
How it was run: as §1

Gal3S6S(b1-4)GlcNAc6S = biological target: Gal3S6S(b1-4)GlcNAc6S
How it was run: as §1

Glc(a1-4)Glc = biological target: Glc(a1-4)Glc
How it was run: as §1

Glc(a1-6)Glc(a1-6)Glc = biological target: Glc(a1-6)Glc(a1-6)Glc
How it was run: as §1

Glc(b1-4)Glc = biological target: Glc(b1-4)Glc
How it was run: as §1

GlcA(b1-3)Gal = biological target: GlcA(b1-3)Gal
How it was run: as §1

[25] = biological target: GlcNAc(a1-3)Gal(b1-4)GlcNAc
How it was run: as §1

[26] = biological target: Man(a1-2)Man(a1-2)Man(a1-6)[Man(a1-3)]Man
How it was run: as §1

[27] = biological target: Man(a1-2)Man(a1-3)[Man(a1-6)]Man(a1-6)[Man(a1-2)Man(a1-3)]Man(b1-4)GlcNAc(b1-4)GlcNAc
How it was run: as §1

Neu5Ac(a2-3)Gal(b1-4)Glc = biological target: Neu5Ac(a2-3)Gal(b1-4)Glc
How it was run: as §1

[28] = biological target: Neu5Gc(a2-3)Gal(b1-3)GlcNAc
How it was run: as §1

| Binder | glycan array binding signal (z-score) [1] | glycan array binding signal (z-score) [2] | glycan array binding signal (z-score) [3] | glycan array binding signal (z-score) [4] | glycan array binding signal (z-score) [5] | glycan array binding signal (z-score) (GlcNAc(b1-3)GalNAc) | glycan array binding signal (z-score) (Kdn(a2-3)Gal(b1-4)Glc) | glycan array binding signal (z-score) [6] | glycan array binding signal (z-score) [7] | glycan array binding signal (z-score) [8] | glycan array binding signal (z-score) [9] | glycan array binding signal (z-score) [10] | glycan array binding signal (z-score) [11] | glycan array binding signal (z-score) [12] | glycan array binding signal (z-score) [13] | glycan array binding signal (z-score) [14] | glycan array binding signal (z-score) [15] | glycan array binding signal (z-score) [16] | glycan array binding signal (z-score) [17] | glycan array binding signal (z-score) [18] | glycan array binding signal (z-score) [19] | glycan array binding signal (z-score) [20] | glycan array binding signal (z-score) [21] | glycan array binding signal (z-score) [22] | glycan array binding signal (z-score) [23] | glycan array binding signal (z-score) (Gal(a1-3)Gal(b1-3)GlcNAc) | glycan array binding signal (z-score) [24] | glycan array binding signal (z-score) (Gal3S6S(b1-4)GlcNAc6S) | glycan array binding signal (z-score) (Glc(a1-4)Glc) | glycan array binding signal (z-score) (Glc(a1-6)Glc(a1-6)Glc) | glycan array binding signal (z-score) (Glc(b1-4)Glc) | glycan array binding signal (z-score) (GlcA(b1-3)Gal) | glycan array binding signal (z-score) [25] | glycan array binding signal (z-score) [26] | glycan array binding signal (z-score) [27] | glycan array binding signal (z-score) (Neu5Ac(a2-3)Gal(b1-4)Glc) | glycan array binding signal (z-score) [28] |
| --- | --- | --- | --- | --- | --- | --- | --- | --- | --- | --- | --- | --- | --- | --- | --- | --- | --- | --- | --- | --- | --- | --- | --- | --- | --- | --- | --- | --- | --- | --- | --- | --- | --- | --- | --- | --- | --- |
| B1 | -0.278 | -0.21 | -0.199 | -0.176 | -0.093 | -0.243 | -0.263 | -0.233 | -0.22 | -0.232 | -0.24 | -0.246 | -0.296 | -0.249 | -0.243 | -0.288 | -0.198 | -0.13 | -0.297 | -0.225 | -0.239 | -0.274 | -0.215 | -0.194 | – | – | – | – | – | – | – | – | – | – | – | – | – |
| B2 | – | – | – | – | – | – | – | – | – | – | – | – | 0.445 | – | – | – | -0.863 | – | – | – | – | – | – | – | -0.598 | -0.126 | -0.084 | 1.17 | 5.96 | 6.71 | 4.43 | -0.705 | 0.229 | 3.1 | 0.527 | -0.81 | -0.826 |
